Results from PubChem BioAssay (EPA / NIEHS).
Results filed as inconclusive are left out. Active and inactive are the calls of the source. How the source made its calls, unless noted: active means hit-call score of the fitted dose curve at least 0.9, where 1 is the maximum; inconclusive means response in the unintended direction; inactive means score below 0.9.

Legend:
[1] = molecular target: Hepatocyte nuclear factor 3-beta (Homo sapiens) (UniProt Q9Y261); experiment: ATG_FoxA2_CIS: Attagene CIS-FACTORIAL HepG2 Assay for human Forkhead box A2 (FOXA2) (AID 2282942; active means hit-call score of the fitted dose curve at least 0.9, where 1 is the maximum; inactive means score below 0.9); conditions: HepG2 cis-reporter transcription factor activity, 24 h; actives raise or lower the signal
Hepatocyte nuclear factor 3-beta (Homo sapiens), sequence (Q9Y261 whole entry, looked up): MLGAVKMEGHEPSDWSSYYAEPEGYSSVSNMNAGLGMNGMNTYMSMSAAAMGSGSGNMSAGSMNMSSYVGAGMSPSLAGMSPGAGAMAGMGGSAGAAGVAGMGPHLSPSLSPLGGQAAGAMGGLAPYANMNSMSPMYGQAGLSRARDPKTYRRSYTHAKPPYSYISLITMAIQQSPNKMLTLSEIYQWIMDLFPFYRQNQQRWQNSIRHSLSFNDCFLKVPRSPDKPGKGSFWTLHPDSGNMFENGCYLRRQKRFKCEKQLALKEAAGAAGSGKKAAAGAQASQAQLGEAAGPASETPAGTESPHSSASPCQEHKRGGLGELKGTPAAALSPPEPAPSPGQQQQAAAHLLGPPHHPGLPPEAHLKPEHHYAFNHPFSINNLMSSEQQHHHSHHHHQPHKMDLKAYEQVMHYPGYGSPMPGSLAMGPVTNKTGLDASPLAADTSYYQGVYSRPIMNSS
Procedure, shortened: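 Readout: fluorescent reporter transcripts resolved by capillary electrophoresis after RT-PCR. Transiently transfected HepG2, 24 h compound exposure, endogenous TF activity at cis promoter elements. Gain or loss of signal fitted relative to DMSO.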

[2] = molecular target: Hepatocyte nuclear factor 6 (Homo sapiens) (UniProt Q9UBC0); experiment: ATG_HNF6_CIS: Attagene CIS-FACTORIAL HepG2 Assay for human Hepatocyte Nuclear Factor 6 (HNF6) (AID 2282952; active means hit-call score of the fitted dose curve at least 0.9, where 1 is the maximum; inactive means score below 0.9); conditions: HepG2 Attagene cis-factorial HNF6 reporter transcription; actives raise or lower the signal
Hepatocyte nuclear factor 6 (Homo sapiens), sequence (Q9UBC0 whole entry, looked up, the tested form may be a part): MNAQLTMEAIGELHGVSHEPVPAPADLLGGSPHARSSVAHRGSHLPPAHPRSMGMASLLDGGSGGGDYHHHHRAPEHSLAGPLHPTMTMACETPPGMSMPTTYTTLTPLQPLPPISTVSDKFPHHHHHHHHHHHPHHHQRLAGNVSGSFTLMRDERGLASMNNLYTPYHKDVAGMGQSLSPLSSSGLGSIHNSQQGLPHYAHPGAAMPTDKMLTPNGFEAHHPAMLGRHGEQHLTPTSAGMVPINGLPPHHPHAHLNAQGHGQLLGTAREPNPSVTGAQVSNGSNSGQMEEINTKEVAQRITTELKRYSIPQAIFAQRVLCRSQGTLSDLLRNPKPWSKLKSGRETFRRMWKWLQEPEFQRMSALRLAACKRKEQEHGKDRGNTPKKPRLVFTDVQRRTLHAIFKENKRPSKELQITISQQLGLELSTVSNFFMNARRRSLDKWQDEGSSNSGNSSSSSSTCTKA
Procedure, shortened: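 Twenty-four-hour chemical treatment of reporter-transfected HepG2 cells precedes RNA isolation, DNase-treated reverse transcription and PCR of reporter sequences. Labelled fragments are sized by capillary electrophoresis and fitted bidirectionally versus DMSO.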

[3] = ATG_RORE_CIS: Attagene CIS-FACTORIAL HepG2 Assay for human RAR-related Orphan Receptor Element (RORE) (AID 2282959; active means hit-call score of the fitted dose curve at least 0.9, where 1 is the maximum; inactive means score below 0.9); conditions: HepG2 Attagene cis-factorial RORE reporter, mRNA; actives raise or lower the signal
Procedure, shortened: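 Readout: fluorescent reporter mRNA by RT-PCR plus capillary electrophoresis, 24 h after dosing transfected HepG2 cells. Endogenous transcription factor activity on a cis promoter element is measured. Gain or loss of signal fitted against DMSO.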

[4] = ATG_TGFb_CIS: Attagene CIS-FACTORIAL HepG2 Assay for human Transforming Growth Factor (TGF) (AID 2282967; active means hit-call score of the fitted dose curve at least 0.9, where 1 is the maximum; inactive means score below 0.9); conditions: HepG2 Attagene CIS TGFb reporter, mRNA transcription; actives raise or lower the signal
Procedure, shortened: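 Transcript-level reporter readout: HepG2 transfectants, 24 h exposure, RNA to cDNA, reporter-specific PCR, fluorescent primer extension, capillary sizing against ROX standards. Gain- or loss-of-signal relative to DMSO.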

[5] = molecular target: Nuclear respiratory factor 1 (Homo sapiens) (UniProt Q16656); experiment: ATG_NRF1_CIS: Attagene CIS-FACTORIAL HepG2 Assay for human Nuclear Respiratory Factor 1 (NRF1) Orphan Gene (AID 2282987; active means hit-call score of the fitted dose curve at least 0.9, where 1 is the maximum; inactive means score below 0.9); conditions: HepG2 NRF1 cis-element reporter, Attagene multiplex; actives raise or lower the signal
Nuclear respiratory factor 1 (Homo sapiens), sequence (Q16656 whole entry, looked up): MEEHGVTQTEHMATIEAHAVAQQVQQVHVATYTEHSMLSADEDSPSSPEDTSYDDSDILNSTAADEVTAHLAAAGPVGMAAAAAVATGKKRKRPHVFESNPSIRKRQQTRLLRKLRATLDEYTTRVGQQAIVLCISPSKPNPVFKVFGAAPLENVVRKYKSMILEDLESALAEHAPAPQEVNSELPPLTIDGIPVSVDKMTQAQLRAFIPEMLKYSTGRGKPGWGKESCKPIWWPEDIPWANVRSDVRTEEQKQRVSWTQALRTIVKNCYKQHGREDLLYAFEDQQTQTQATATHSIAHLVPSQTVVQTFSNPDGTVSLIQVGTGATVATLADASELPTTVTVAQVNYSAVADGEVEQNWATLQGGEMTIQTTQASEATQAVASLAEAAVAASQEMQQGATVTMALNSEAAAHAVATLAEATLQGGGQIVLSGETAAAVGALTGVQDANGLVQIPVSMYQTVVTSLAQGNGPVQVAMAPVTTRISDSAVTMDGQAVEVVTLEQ
Procedure, shortened: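 Endogenous NRF1-driven reporter transcription measured in transiently transfected human HepG2 liver cells. Readout: reporter mRNA by RT-PCR and capillary electrophoresis with fluorescence detection, 24 h post-dosing. Gain or loss of signal fitted relative to DMSO baseline.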

[6] = ATG_NF_kB_CIS: Attagene CIS-FACTORIAL HepG2 Assay for human Nuclear Factor Kappa B (NF-kB) (AID 2282991; active means hit-call score of the fitted dose curve at least 0.9, where 1 is the maximum; inactive means score below 0.9); conditions: HepG2 Attagene cis-factorial NF-kB reporter mRNA; actives raise or lower the signal
Procedure, shortened: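 Read-out: reporter transcript levels quantified by RT-PCR plus capillary electrophoresis of 6-FAM-labelled, HpaI-cut fragments. Transfected HepG2 cells, 24 h compound exposure, endogenous NF-kB-driven cis element; gain or loss scored versus DMSO.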

[7] = molecular target: human Retinoid X Receptor beta (RXRb), RXRB (gene 6257) (UniProt P28702); experiment: ATG_RXRb_TRANS: Attagene TRANS-FACTORIAL HepG2 Assay for human Retinoid X Receptor beta (RXRb) (AID 2283013)
human Retinoid X Receptor beta (RXRb), RXRB (gene 6257), sequence (P28702 whole entry, looked up, the tested form may be a part): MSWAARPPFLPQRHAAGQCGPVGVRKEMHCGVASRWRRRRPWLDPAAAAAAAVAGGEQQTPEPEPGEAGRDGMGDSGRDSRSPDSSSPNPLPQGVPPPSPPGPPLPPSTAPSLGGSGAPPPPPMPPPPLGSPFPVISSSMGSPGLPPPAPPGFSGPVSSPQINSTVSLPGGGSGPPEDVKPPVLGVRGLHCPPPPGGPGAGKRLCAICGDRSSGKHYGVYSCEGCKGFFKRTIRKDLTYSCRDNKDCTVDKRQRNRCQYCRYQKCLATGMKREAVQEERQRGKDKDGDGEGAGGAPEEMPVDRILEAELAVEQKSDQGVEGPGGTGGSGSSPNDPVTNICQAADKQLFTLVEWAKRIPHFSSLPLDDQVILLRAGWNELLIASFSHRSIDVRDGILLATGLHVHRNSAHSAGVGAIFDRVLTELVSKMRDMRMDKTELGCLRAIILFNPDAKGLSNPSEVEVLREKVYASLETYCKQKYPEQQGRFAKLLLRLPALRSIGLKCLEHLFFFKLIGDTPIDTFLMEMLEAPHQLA
Procedure, shortened: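 Read-out: reporter mRNA induction via RT-PCR plus capillary electrophoresis fluorescence, analysed as signal increase relative to DMSO. Cells were human HepG2, transiently transfected with GAL4-UAS reporter constructs and chimeric receptor-Gal4 fusions, dosed for 24 h.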

[8] = TOX21_p53_BLA_p2_viability: Viability Assessment in the Tox21 HCT-116 p53 Agonism Beta-lactamase Assay, Phase 2 (AID 2283591);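 further: compound exposure lasted 16 h at 37 °C; actives lower the ATP signal meaning cytotoxicity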
Procedure, shortened: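 HCT-116 p53-bla cells (4000/well) rested 5 h at 37C, then received compounds in DMSO (217-fold dilution) for 16 h at 37C, 5% CO2. After the CCF4 read, CellTiter-Glo was added; ATP luminescence was read after 30 min at room temperature.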

[9] = molecular target: Cellular tumor antigen p53 (Homo sapiens) (UniProt P04637); experiment: TOX21_p53_BLA_p2_ratio: Tox21 HCT-116 p53 Agonism Beta-lactamase Assay, Ratio, Phase 2 (AID 2283592)
Cellular tumor antigen p53 (Homo sapiens), sequence (P04637 whole entry, looked up): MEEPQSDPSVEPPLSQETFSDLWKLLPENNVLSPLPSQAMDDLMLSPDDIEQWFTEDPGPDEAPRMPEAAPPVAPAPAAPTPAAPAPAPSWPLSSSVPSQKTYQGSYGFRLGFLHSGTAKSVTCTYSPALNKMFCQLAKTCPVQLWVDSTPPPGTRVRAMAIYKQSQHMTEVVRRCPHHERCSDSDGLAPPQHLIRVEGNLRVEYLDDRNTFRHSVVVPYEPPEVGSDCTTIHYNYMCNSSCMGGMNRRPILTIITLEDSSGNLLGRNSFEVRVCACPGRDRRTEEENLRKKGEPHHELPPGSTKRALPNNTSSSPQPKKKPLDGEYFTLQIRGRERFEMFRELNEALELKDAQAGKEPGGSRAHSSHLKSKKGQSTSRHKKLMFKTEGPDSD
Procedure, shortened: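 DMSO-normalized, positive-direction endpoint derived from the 460 nm/530 nm FRET ratio in HCT116 p53 beta-lactamase reporter cells exposed 16 h at 37C and loaded with CCF4-AM for 2 h.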

[10] = molecular target: Cellular tumor antigen p53 (Homo sapiens) (UniProt P04637); experiment: TOX21_p53_BLA_p3_ratio: Tox21 HCT-116 p53 Agonism Beta-lactamase Assay, Ratio, Phase 3 (AID 2283596)
Procedure, shortened: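 Cells were seeded at 4000/well, rested 5 h at 37C, then dosed with DMSO compound solutions (217-fold dilution) for 16 h. CCF4-AM substrate was loaded for 2 h at room temperature, and the 460/530 nm emission ratio was fitted for gain of signal versus DMSO.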

[11] = TOX21_p53_BLA_p4_viability: Viability Assessment in the Tox21 HCT-116 p53 Agonism Beta-lactamase Assay, Phase 4 (AID 2283597);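 further: hits lower the luminescence signal meaning cytotoxicity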
Procedure, shortened: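 In this multiplexed secondary endpoint, HCT116 cells (4000 per well, compound at 5 h, 16 h treatment) received CellTiter-Glo after the beta-lactamase read. Luminescence after 30 min RT reflects ATP, and falling signal marks cytotoxicity.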

[12] = molecular target: Cellular tumor antigen p53 (Homo sapiens) (UniProt P04637); experiment: TOX21_p53_BLA_p5_ratio: Tox21 HCT-116 p53 Agonism Beta-lactamase Assay, Ratio, Phase 5 (AID 2283599)
Procedure, shortened: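 HCT-116 cells carrying a p53-inducible beta-lactamase reporter were seeded at 4000 cells/well and dosed after 5 h with compound in DMSO (217-fold dilution). After 16 h at 37C, CCF4-AM substrate was added for 2 h, and the 460/530 nm emission ratio was scored as gain-of-signal versus DMSO.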

[13] = TOX21_p53_BLA_p5_viability: Viability Assessment in the Tox21 HCT-116 p53 Agonism Beta-lactamase Assay, Phase 5 (AID 2283600)
Procedure, shortened: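 Here cell health was gauged by ATP levels in wells holding 4000 cells, each treated 16 h with DMSO-delivered compounds at 217-fold dilution; reduced luminescence marked toxicity.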

[14] = molecular target: Cellular tumor antigen p53 (Homo sapiens) (UniProt P04637); experiment: TOX21_p53_BLA_p4_ratio: Tox21 HCT-116 p53 Agonism Beta-lactamase Assay, Ratio, Phase 4 (AID 2283601)
Procedure, shortened: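 HCT116 cells carrying an inducible beta-lactamase reporter were plated at 4000 cells/well, rested 5 h, then exposed to compounds in DMSO (217-fold dilution) for 16 h at 37C. CCF4-AM substrate was loaded 2 h at room temperature; 460/530 nm emission ratio scored gain-of-signal versus DMSO.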

[15] = ATG_M_32_TRANS: Attagene TRANS-FACTORIAL HepG2 Assay for M32 Transcription Factor (Internal Marker) (AID 2282984); conditions: HepG2 Attagene TRANS M32 internal marker reporter;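 further: transcript level of a background control reporter unit measured by RT-PCR and capillary electrophoresis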
Procedure, shortened: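 Fluorescence-detected mRNA induction, HepG2 liver cells, 24 h after dosing. Multiple GAL4-UAS reporter units introduced by transient transfection; background-control endpoint analysed for gain of signal against DMSO.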

[16] = molecular target: Retinoic acid receptor RXR-alpha (Homo sapiens) (UniProt P19793); experiment: ATG_RXRa_TRANS: Attagene TRANS-FACTORIAL HepG2 Assay for human Retinoid X Receptor alpha (RXRa) (AID 2283012)
Retinoic acid receptor RXR-alpha (Homo sapiens), sequence (P19793 whole entry, looked up, the tested form may be a part): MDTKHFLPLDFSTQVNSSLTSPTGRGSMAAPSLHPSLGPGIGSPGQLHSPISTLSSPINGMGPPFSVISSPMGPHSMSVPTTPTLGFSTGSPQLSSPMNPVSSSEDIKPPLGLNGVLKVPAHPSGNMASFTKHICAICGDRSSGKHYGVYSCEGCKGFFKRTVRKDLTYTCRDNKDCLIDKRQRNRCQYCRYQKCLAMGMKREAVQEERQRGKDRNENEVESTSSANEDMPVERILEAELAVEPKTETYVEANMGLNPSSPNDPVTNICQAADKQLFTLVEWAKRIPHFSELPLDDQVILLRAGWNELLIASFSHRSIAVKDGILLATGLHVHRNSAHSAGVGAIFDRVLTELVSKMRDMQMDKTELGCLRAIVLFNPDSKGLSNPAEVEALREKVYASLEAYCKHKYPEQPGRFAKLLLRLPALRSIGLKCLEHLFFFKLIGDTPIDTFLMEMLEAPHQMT
Procedure, shortened: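 Read-out: fluorescent reporter-transcript fragments quantified by capillary electrophoresis after RT-PCR. Transiently transfected HepG2 cells carrying GAL4-UAS reporters and NR-GAL4 chimeras were exposed to chemical for 24 h; activity scored as increase over DMSO.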

[17] = ATG_GAL4_TRANS: Attagene TRANS-FACTORIAL HepG2 Assay for GAL4 (Internal Marker) (AID 2282976); conditions: HepG2 Attagene TRANS GAL4 internal marker reporter
Procedure, shortened: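 Liver HepG2 line bearing multiplexed GAL4-UAS reporter constructs; 24 h chemical treatment. Transcripts were quantified as fluorescent fragments on capillary electrophoresis after RT-PCR and HpaI cut, with activity fitted upward from DMSO.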

[18] = molecular target: Hepatocyte nuclear factor 4-alpha (Homo sapiens) (UniProt P41235); experiment: ATG_HNF4a_TRANS: Attagene TRANS-FACTORIAL HepG2 Assay for human Hepatocyte Nuclear Factor 4 alpha (HNF4a) (AID 2282982); conditions: HepG2 HNF4a transactivation reporter, mRNA readout
Hepatocyte nuclear factor 4-alpha (Homo sapiens), sequence (P41235 whole entry, looked up, the tested form may be a part): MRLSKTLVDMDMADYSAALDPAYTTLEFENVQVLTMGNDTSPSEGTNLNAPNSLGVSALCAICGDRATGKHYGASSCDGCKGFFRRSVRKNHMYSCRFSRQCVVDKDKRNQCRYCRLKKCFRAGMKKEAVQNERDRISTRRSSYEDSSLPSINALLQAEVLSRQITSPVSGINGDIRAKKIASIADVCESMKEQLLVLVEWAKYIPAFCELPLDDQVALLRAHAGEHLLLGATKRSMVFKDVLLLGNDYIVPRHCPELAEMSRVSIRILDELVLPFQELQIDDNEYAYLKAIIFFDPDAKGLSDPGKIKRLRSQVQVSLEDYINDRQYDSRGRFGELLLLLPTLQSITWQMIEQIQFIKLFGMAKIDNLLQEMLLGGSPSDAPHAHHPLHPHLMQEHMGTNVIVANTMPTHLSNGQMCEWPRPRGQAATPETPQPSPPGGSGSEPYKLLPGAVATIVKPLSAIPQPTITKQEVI
Procedure, shortened: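 Using HepG2 liver cells transfected with GAL4-UAS reporter units, chemical-induced mRNA increases were assessed after 24 hours. Fluorescent RT-PCR fragments were separated by capillary electrophoresis and compared with DMSO negative controls.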

[19] = molecular target: Nuclear receptor subfamily 4 group A member 2 (Homo sapiens) (UniProt P43354); experiment: ATG_NURR1_TRANS: Attagene TRANS-FACTORIAL HepG2 Assay for human Nuclear Receptor Related Protein 1 (NURR1) (AID 2282985); conditions: HepG2 Attagene TRANS reporter, mRNA readout
Nuclear receptor subfamily 4 group A member 2 (Homo sapiens), sequence (P43354 whole entry, looked up, the tested form may be a part): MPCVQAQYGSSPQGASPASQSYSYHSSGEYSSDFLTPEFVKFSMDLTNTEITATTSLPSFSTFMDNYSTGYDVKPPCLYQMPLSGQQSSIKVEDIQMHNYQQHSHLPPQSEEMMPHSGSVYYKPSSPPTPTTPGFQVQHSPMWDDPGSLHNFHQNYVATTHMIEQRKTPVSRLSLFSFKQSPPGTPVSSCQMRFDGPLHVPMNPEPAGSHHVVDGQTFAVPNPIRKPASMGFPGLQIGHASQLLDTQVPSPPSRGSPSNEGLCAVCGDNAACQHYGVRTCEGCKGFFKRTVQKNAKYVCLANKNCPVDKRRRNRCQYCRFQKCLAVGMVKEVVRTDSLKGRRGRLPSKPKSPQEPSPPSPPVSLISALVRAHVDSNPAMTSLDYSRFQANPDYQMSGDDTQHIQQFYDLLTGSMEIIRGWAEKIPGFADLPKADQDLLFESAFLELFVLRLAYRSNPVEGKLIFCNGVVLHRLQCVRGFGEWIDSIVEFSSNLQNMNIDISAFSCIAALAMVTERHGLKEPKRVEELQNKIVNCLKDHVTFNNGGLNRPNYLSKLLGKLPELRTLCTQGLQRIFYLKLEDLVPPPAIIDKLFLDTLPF
Procedure, shortened: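 Chimeric NR-Gal4 proteins were expressed in human HepG2 cells bearing GAL4-UAS reporter units, and induced reporter mRNA was quantified 24 h post-dosing by RT-PCR and capillary electrophoresis.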

[20] = molecular target: human Thyroid Receptor alpha (THRa1), THRA (gene 7067) (UniProt P10827); experiment: ATG_THRa1_TRANS: Attagene TRANS-FACTORIAL HepG2 Assay for human Thyroid Receptor alpha (THRa1) (AID 2283014)
human Thyroid Receptor alpha (THRa1), THRA (gene 7067), sequence (P10827 whole entry, looked up, the tested form may be a part): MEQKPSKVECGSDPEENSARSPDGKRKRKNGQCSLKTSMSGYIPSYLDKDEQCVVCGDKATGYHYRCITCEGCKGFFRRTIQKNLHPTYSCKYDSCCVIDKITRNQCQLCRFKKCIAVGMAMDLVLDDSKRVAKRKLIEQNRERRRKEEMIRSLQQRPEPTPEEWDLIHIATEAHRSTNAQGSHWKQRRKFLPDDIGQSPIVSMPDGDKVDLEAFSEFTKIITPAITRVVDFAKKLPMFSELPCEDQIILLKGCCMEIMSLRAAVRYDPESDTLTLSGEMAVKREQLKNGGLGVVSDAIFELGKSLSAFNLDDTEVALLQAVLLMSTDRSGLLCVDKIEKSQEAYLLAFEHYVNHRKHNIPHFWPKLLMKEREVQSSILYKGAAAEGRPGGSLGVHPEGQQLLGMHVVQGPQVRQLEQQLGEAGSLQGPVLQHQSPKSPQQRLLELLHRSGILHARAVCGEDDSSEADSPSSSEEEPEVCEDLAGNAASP
Procedure, shortened: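 Measured here is mRNA from a GAL4-UAS reporter in transfected HepG2 cells carrying a Gal4-fused receptor, 24 h post-dose. DMSO served as negative control and baseline.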

Compound: CCCN[C@H]1CCc2nc(N)sc2C1
- outcome [1]: inactive
- outcome [2]: inactive
- outcome [3]: inactive
- outcome [4]: inactive
- outcome [5]: inactive
- outcome [6]: inactive
- outcome [7]: inactive
- outcome [8]: inactive
- outcome [9]: inactive
- outcome [10]: inactive
- outcome [11]: inactive
- outcome [12]: inactive
- outcome [13]: inactive
- outcome [14]: inactive

Compound: O=C(c1ccccc1)c1ccccc1O
- outcome [1]: inactive
- AC50 [2]: 148 µM (active)
- outcome [3]: inactive
- outcome [4]: inactive
- outcome [15]: inactive
- outcome [5]: inactive
- outcome [6]: inactive
- outcome [16]: inactive
- AC50 [7]: 75.9 µM (active)

Compound: CCCCCCCC#N
- outcome [1]: inactive
- outcome [17]: inactive
- outcome [18]: inactive
- outcome [19]: inactive
- outcome [5]: inactive
- outcome [6]: inactive
- outcome [16]: inactive
- outcome [20]: inactive

Compound: CCCCCCC1CCC(=O)O1 (stereo not drawn)
- outcome [1]: inactive
- outcome [4]: inactive
- outcome [17]: inactive
- outcome [18]: inactive
- outcome [15]: inactive
- outcome [19]: inactive
- outcome [16]: inactive
- outcome [7]: inactive
- outcome [8]: inactive
- outcome [9]: inactive
- outcome [10]: inactive
- outcome [12]: inactive

Compound: CN(C)c1ccc(C(c2ccccc2)c2ccc(N(C)C)cc2)cc1
- outcome [1]: inactive
- outcome [3]: inactive
- outcome [4]: inactive
- outcome [17]: inactive
- outcome [18]: inactive
- outcome [15]: inactive
- outcome [19]: inactive
- outcome [6]: inactive
- outcome [16]: inactive
- outcome [7]: inactive
- outcome [20]: inactive
- outcome [8]: inactive
- outcome [9]: inactive
- outcome [10]: inactive
- outcome [11]: inactive
- outcome [12]: inactive
- outcome [13]: inactive
- outcome [14]: inactive

Compound: F[B-](F)(F)F
- outcome [3]: inactive
- outcome [4]: inactive
- outcome [18]: inactive
- outcome [15]: inactive
- outcome [19]: inactive
- outcome [5]: inactive
- outcome [16]: inactive

Compound: C=C1CC[C@H]2C[C@@H]1C2(C)C
- outcome [2]: inactive
- outcome [4]: inactive
- outcome [17]: inactive
- outcome [18]: inactive
- outcome [19]: inactive
- outcome [6]: inactive
- outcome [16]: inactive

Compound: c1cc(N(CC2CO2)CC2CO2)ccc1Cc1ccc(N(CC2CO2)CC2CO2)cc1 (stereo not drawn)
- outcome [1]: inactive
- outcome [2]: inactive
- outcome [3]: inactive
- outcome [4]: inactive
- outcome [17]: inactive
- outcome [18]: inactive
- outcome [15]: inactive
- AC50 [19]: 70.9 µM (active)
- outcome [6]: inactive
- outcome [16]: inactive
- outcome [7]: inactive
- outcome [8]: inactive
- AC50 [9]: 26.8 µM (active)
- AC50 [10]: 81.6 µM (active)
- outcome [11]: inactive
- AC50 [12]: 55.4 µM (active)
- outcome [13]: inactive
- AC50 [14]: 33.1 µM (active)

Compound: C[Si](C)(C)O[Si](C)(C)O[Si](C)(C)C
- outcome [1]: inactive
- outcome [4]: inactive
- outcome [5]: inactive
- outcome [6]: inactive
- outcome [8]: inactive
- outcome [9]: inactive
- outcome [10]: inactive
- outcome [12]: inactive
- outcome [13]: inactive

Compound: Nc1ccc(S(=O)(=O)Nc2cnc3ccccc3n2)cc1
- outcome [1]: inactive
- outcome [2]: inactive
- outcome [3]: inactive
- outcome [4]: inactive
- outcome [18]: inactive
- outcome [15]: inactive
- outcome [19]: inactive
- outcome [5]: inactive
- outcome [6]: inactive
- outcome [16]: inactive
- AC50 [7]: 31.5 µM (active)
- outcome [20]: inactive
- outcome [8]: inactive
- outcome [9]: inactive
- outcome [10]: inactive
- outcome [12]: inactive
- outcome [13]: inactive
- outcome [14]: inactive

Compound: COc1c2occc2cc2ccc(=O)oc12
- outcome [1]: inactive
- outcome [3]: inactive
- outcome [4]: inactive
- outcome [17]: inactive
- outcome [16]: inactive
- AC50 [7]: 100 µM (active)
- outcome [20]: inactive
- outcome [9]: inactive
- outcome [10]: inactive
- outcome [11]: inactive
- outcome [12]: inactive
- outcome [13]: inactive
- outcome [14]: inactive
